Assay outcomes deposited in PubChem BioAssay by National Center for Advancing Translational Sciences (NCATS).
Only some compounds are listed: those with a hit (about 3.2% of all), similar ones and a draw of the others.
p53null 32C kill: kills p53 null cells at the permissive temperature | H1299-neo p53 null cells, ATP luminescence, 24 h, 32C | AID 903 | Potency, µM (doses to about 46.1 µM), without a hit: top-dose activity change, negative = cytotoxicity, usual class: cytotoxic | 0.62% of 55,000 active;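 note: potency is the fitted concentration of half-maximal effect; 0% = DMSO only and -100% = full killing by 100 µM tamoxifen; nearly all actives have a fitted effect of over 55% in size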
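H1299-neo, 600 cells/well; overnight 37C; cpd up to 46 uM, 24 h at 32C; ATPlite luminescence after 20 min RT; normalized to DMSO (0%) and tamoxifen 100 uM (100% kill); Hill-fit AC50.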
pS6 MEF inh: inhibitors of mTORC1 signaling in Tsc2-/- p53-/- MEF cells. Potency, µM (titrated, usually from 38.3 µM), for inactives: at the top dose activity change, negative = inhibition, usual class: inhibitors. 0.78% of 44,000 active. Tsc2-/- p53-/- MEF, phospho-rpS6 immunofluorescence/PI, 24 h. AID 493208;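 note: potency is the fitted concentration of half-maximal effect; plate controls were DMSO for no effect and rapamycin for full effect; nearly all actives have a fitted effect of over 50% in size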
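Cell-based qHTS: Tsc2-/- p53-/- MEF, 24 h cpd, 37 °C; fix/perm, anti-phospho-S6 Alexa-488 + PI; Acumen 488 nm scan; pS6/PI ratio, % positive cells; rapamycin 7.5 nM = inhibition ref; PI count = viability.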
S16 F2sN tox: toxic to S16 Pmp22-F2sN Schwann cells; 0.48% of 43,000 active; Potency, µM (series often up to 57.5 µM), inactives show at the top dose activity change, negative = cytotoxicity, usual class: cytotoxic; S16 Pmp22-F2sN Schwann cells viability, CellTiter-Glo, 24 h; note: potency is the fitted concentration of half-maximal effect; % is set by controls: 0 for no effect and ±100 for the full control effect; nearly all actives have a fitted effect of over 65% in size
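Seed 500-1,000 S16 Pmp22-F2sN cells per well in phenol-red-free DMEM with 10% heat-inactivated FBS; pin-add 23 nL compound; incubate 24 h at 37C; add CellTiter-Glo, wait 15 min protected from light; read luminescence.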
p53null 39C kill: selectivity test: cytotoxicity in p53 null cells, nonpermissive temperature; 0.97% of 55,000 active; Potency, µM (doses to about 46.1 µM), for the others: at the highest dose activity, negative = cell killing, most hits filed as cytotoxic; H1299 p53-null (neo) cells, 39C, ATPlite viability, 24 h;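 note: potency is the fitted concentration of half-maximal effect; 0% = DMSO only and -100% = full killing by 100 µM tamoxifen; nearly all actives have a fitted effect of over 50% in size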
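Luminescent ATP signal reported cell survival after H1299 lines (neo, p53 null; or p53 A138V) received up to 46 uM compound and 24 hr incubation at 39C.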
PMP22 txn: modulators of PMP22 gene transcription in S16 Schwann cells. S16 Pmp22-F2sN Schwann cells, FLuc/NLuc coincidence luminescence, 24 h. 2% of 43,000 active. Potency, µM (top dose mostly 57.5 µM), inactives show at the highest dose activity change, negative = inhibition, usual class: inhibitors; active = clear falling dose curves in both reporters; inconclusive = both reporters move, but less clearly or upward; inactive = either reporter flat; the % is the NLuc reporter signal; note: potency is the fitted concentration of half-maximal effect; % is set by controls: 0 for no effect and ±100 for the full control effect
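Rat S16 Pmp22-F2sN cells, 500-1,000/well in phenol red-free DMEM + 10% FBS, compound-treated 24 h (37C, 5% CO2). Luminescence: FLuc read, Stop&Glo added, NLuc read.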
NLuc sat counter: NanoLuc enzyme inhibition artifact for PMP22 screen. shares compounds with PMP22 txn. Secreted NLuc enzyme (filtered S16 cell medium), Nano-Glo luminescence. Potency, µM (titrated, usually from 57.5 µM), for the others: at the top dose activity change, negative = inhibition, actives largely listed as inhibitors. 4% of 690 active. AID 1508638; note: potency is the fitted concentration of half-maximal effect; % is set by controls: 0 for no effect and ±100 for the full control effect
NLuc Km counter: NanoLuc inhibition at Km substrate, PMP22 artifact check | shares compounds with PMP22 txn | secreted NLuc enzyme, coelenterazine luminescence, Km conditions | Potency, µM (highest dose often 57.5 µM), for inactives: top-dose activity change, negative = inhibition, actives largely listed as inhibitors | 5% of 690 active | AID 1508639; note: potency is the fitted concentration of half-maximal effect; % is set by controls: 0 for no effect and ±100 for the full control effect
FLuc ctr PMP22: counter-screen for PMP22 expression modulators: firefly luciferase inhibition; AID 1508640; 690 tested, under 10 active; shares compounds with PMP22 txn; purified P. pyralis FLuc, luminescence, 10 min; Potency, µM (top dose mostly 57.5 µM), for the others: at the highest dose activity, negative = inhibition, usual class: inhibitors; note: % of control where 0% means no effect
Target sequence (P08659 whole entry, looked up): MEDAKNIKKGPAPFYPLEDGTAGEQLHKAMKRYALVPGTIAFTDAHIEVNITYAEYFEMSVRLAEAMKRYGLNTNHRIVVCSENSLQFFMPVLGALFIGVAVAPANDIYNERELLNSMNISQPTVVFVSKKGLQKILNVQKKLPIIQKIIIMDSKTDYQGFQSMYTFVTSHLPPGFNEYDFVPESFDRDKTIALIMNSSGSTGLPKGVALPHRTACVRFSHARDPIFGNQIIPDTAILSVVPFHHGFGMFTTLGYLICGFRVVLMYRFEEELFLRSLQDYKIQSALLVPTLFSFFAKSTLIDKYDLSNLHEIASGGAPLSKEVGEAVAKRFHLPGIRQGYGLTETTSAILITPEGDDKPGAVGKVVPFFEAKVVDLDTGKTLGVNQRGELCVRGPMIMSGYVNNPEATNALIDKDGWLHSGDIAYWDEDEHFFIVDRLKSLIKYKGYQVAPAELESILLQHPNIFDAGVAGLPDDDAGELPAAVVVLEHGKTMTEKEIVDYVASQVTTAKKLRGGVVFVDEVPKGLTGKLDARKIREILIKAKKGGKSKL
S16 viab conf: confirmation of cytotoxicity in S16 Pmp22-F2sN Schwann cells (luciferase reporters placed in the Pmp22 gene) | shares compounds with PMP22 txn | 7% of 690 active | S16 Schwann cells viability, CellTiter-Glo ATP luminescence, 24 h | AID 1508641 | Potency, µM (doses to about 57.5 µM), inactives show top-dose activity change, negative = viability loss, usual class: cytotoxic; note: potency is the fitted concentration of half-maximal effect; % is set by controls: 0 for no effect and ±100 for the full control effect
PMP22 txn cnf: confirmation of modulators of PMP22 gene transcription in S16 cells; AID 1508646; S16 Schwann cells Pmp22-F2sN, dual luciferase, 24 h; shares compounds with PMP22 txn; Potency, µM (doses to about 57.5 µM), without a hit: at the highest dose activity change, negative = inhibition, usual class: inhibitors; 22% of 690 active; active = clear falling dose curves in both reporters; inconclusive = both reporters move, but less clearly or upward; inactive = either reporter flat; the % is the FLuc reporter signal; note: potency is the fitted concentration of half-maximal effect
PMP22 HiBiT cnf: rat PMP22 protein level modulation, confirmatory | Potency, µM (highest dose often 27.9 µM), for the others: top-dose activity change, negative = inhibition, most hits filed as inhibitors | S16 Schwann cells Pmp22-HiBiT, luminescence, 48 h | AID 1508647 | 95 tested, under 10 active | shares compounds with PMP22 txn
Target sequence (P25094 whole entry, looked up): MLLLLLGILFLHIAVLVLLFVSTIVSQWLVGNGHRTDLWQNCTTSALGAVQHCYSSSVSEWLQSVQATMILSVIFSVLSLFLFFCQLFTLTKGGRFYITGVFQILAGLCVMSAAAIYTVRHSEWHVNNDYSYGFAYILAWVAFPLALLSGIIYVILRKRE
* hit, by the source's call; ? = inconclusive; / = no result given. Unless noted, calls come from the whole dose curve; as a rule, active = well fitted curve in the direction sought with a large enough effect; inconclusive = small, poorly fitted or top-dose-only effect, or another doubt; inactive = no such curve, though single readings can be large; an effect the other way counts as inactive or inconclusive.

SMILES	p53null 32C kill	pS6 MEF inh	S16 F2sN tox	p53null 39C kill	PMP22 txn	NLuc sat counter	NLuc Km counter	FLuc ctr PMP22	S16 viab conf	PMP22 txn cnf	others
CC1CCc2c(cc(-c3ccccc3)n2-c2ccc(C(=O)NC(C)C)cc2)C1 (configuration not stated)	50%	-14%	13%	-23%	13µM*	-13%	-4%	-15%	7%	?
CCOc1ccccc1NC(=O)c1sc2nc(C)cc(C)c2c1N	-1%	3%	-2%	4%	?	/	/	/	/	/
Cc1cccc(-c2nnn3c2nc(NCCC(C)C)c2ccccc23)c1	-3%	-2%	8%	17%	13µM*	-2%	0%	-1%	16%	-1%
CCOc1ccc(NC(=O)CSc2oc(-c3ccc(F)cc3)nc2S(=O)(=O)c2ccc(C)cc2)cc1	-15%	2.9µM*	2%	-23%	12µM*	-2%	0%	2%	?	15µM*	PMP22 HiBiT cnf=25%
Cc1ccccc1Cn1c(Oc2ccccc2F)nc2c1c(=O)n(C)c(=O)n2C	-7%	0%	3%	-5%	2%	/	/	/	/	/
CC1CCc2c(sc(NC(=O)c3ccccc3)c2C(=O)Nc2ccccc2)C1 (configuration not stated)	2%	-7%	10%	4%	?	/	/	/	/	/
Cc1ccc(CNC(=O)C(=O)NCC(c2ccco2)S(=O)(=O)c2cccs2)cc1 (configuration not stated)	-12%	0%	7%	7%	4%	/	/	/	/	/
CC1(C)CC(=O)c2cc(C(=O)Nc3ccc(Cl)cc3)c(=O)[nH]c2C1	2%	14%	8%	-22%	25%	/	/	/	/	/
COc1ccc(C2=C(C)C(=NCCCN3CCN(c4cc(C)ccc4C)CC3)NS2(=O)=O)cc1	-3%	-4%	1%	-7%	15µM*	-7%	-2%	2%	-5%	?
O=C(Nc1ccc(Cl)cc1)c1cnn2c1NC(c1ccccc1)=CC2c1ccccc1 (configuration not stated)	-23%	-9%	?	?	14µM*	?	?	4%	22%	?
Cc1c(C(=O)OC2CCCCCC2)[nH]c2c1C(=O)CC(c1ccccc1Cl)C2 (configuration not stated)	25%	-25%	-22%	24%	?	/	/	/	/	/
Cc1ccc(O)c(NC(=O)CCS(=O)(=O)c2nc(-c3cccs3)cc(C(F)(F)F)n2)c1	18%	?	?	32%	?	/	/	/	/	/
COc1nnc(-c2ccc(N3CCCCC3)c(NC(=O)c3ccc(Cl)cc3)c2)c2ccccc12	-5%	0%	3%	-16%	15µM*	?	0%	4%	-8%	?
Cc1ccc(-c2c(C)n3c4c(=O)n(C)c(=O)n(C)c4nc3n2-c2cccc(O)c2)cc1	?	-1%	7%	?	16µM*	?	?	-5%	-6%	?
Cc1cc(C)c(NC(=O)Cn2c(=O)oc3cc(S(=O)(=O)N4CCCCCC4)ccc32)c(C)c1	-1%	-3%	-13%	8%	?	-16%	2%	2%	-16%	?
O=c1n(Cc2ccc(Cl)cc2)c2ccccc2c2nc(-c3ccccc3)nn12	-6%	-11%	9%	-2%	-34%	/	/	/	/	/
Cc1cc(O)c(C(c2ccc(Cl)cc2)N2CCN(c3ccccc3)CC2)c(=O)n1Cc1ccco1 (configuration not stated)	8%	-22%	1%	?	?	/	/	/	/	/
COC(=O)c1cc2occc2n1Cc1cccc(C)c1	7%	5%	1%	-7%	?	-20%	?	3%	7%	20%
Clc1ccc(-c2nnn3c2nc(NCc2ccc4c(c2)OCO4)c2ccccc23)cc1	0%	-7%	9%	-13%	?	/	/	/	/	/
Cc1ccc2nc(/C(C#N)=C\c3ccc(N4CCOCC4)o3)[nH]c2c1	-24%	/	/	-24%	/	/	/	/	/	/
CCCCS(=O)(=O)c1nc(-c2ccc(Br)cc2)cc(-c2ccccc2)c1C#N	20%	5.2µM*	?	28%	6.8µM*	-12%	3%	4%	-12%	9.3µM*	PMP22 HiBiT cnf=98%
COCCCn1c(=N)c(C(=O)NC2CCCC2)cc2c(=O)n3cccc(C)c3nc21	3%	-1%	8%	7%	?	-6%	1%	3%	20%	?
Cc1[nH]c2ccccc2c1C1(O)C(=O)N(Cc2ccccc2)c2ccc(Br)cc21 (configuration not stated)	18%	?	-9%	?	16µM*	-16%	?	-1%	?	?
Cc1cccc(N2CCN(C(=O)c3ccc4c(c3)c(C)c(C)n4C)CC2)c1C	-2%	-4%	0%	-14%	-18%	/	/	/	/	/
CCOc1ccccc1NC(=O)Cn1c(=O)n(Cc2ccco2)c(=O)c2cccnc21	-2%	0%	-16%	12%	-3%	/	/	/	/	/
CCSc1nnc2c(n1)OC(c1ccc(C)cc1)N(C(C)=O)c1ccccc1-2 (configuration not stated)	43%	-2%	-25%	0%	?	?	-17%	5%	-4%	-7%
COCCCn1c(=N)c(C(=O)NC2CCCC2)cc2c(=O)n3cc(C)ccc3nc21	0%	0%	5%	4%	-5%	/	/	/	/	/
